Reference: PubChem BioAssay (Tox21)
Results filed as inconclusive are left out. Active and inactive are the calls of the source. Unless noted, the call rests on the fitted dose curve; in most records, active means well fitted curve in the direction sought with a large enough effect in the repeat runs; inconclusive means weak or mixed curves; inactive means no such curve, though single readings can be large; an effect the other way counts as inactive or inconclusive.

Assays:
[1] = qHTS assay for small molecules that induce genotoxicity in human embryonic kidney cells expressing luciferase-tagged ATAD5 (AID 651632); further: nearly all actives have a fitted effect of over 15% in size; further: potency means the concentration at half of the fitted maximal effect
Outline: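 Reporter cells (HEK293T) express luciferase-tagged ATAD5, a protein that accumulates after DNA damage. Treat 16 hr at 37C/5% CO2, add Amplite, wait 30 min at RT, and read luminescence.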

[2] = qHTS assay for small molecule agonists of the p53 signaling pathway - cell viability (AID 651633; calls by dose curve; further: nearly all actives have a fitted effect of over 30% in size; further: potency means the concentration at half of the fitted maximal effect)
Outline: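 p53RE-bla cells were treated with compound for 16 hours at 37 C. Cytotoxicity was then measured as CellTiter-Glo luminescence after 30 min at room temperature.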

[3] = qHTS assay for small molecules that induce genotoxicity in human embryonic kidney cells expressing luciferase-tagged ATAD5 - cell viability (AID 651634; calls by dose curve; further: nearly all actives have a fitted effect of over 25% in size; further: potency means the concentration at half of the fitted maximal effect)
Outline: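 Seeding of 2,000 HEK293T ATAD5-luciferase cells per well preceded pin-tool compound transfer. Plates sat 15.5 hr at 37C under 5% CO2, then fluorescence was read after 30 min with CellTiter-Fluor.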

[4] = qHTS assay for small molecule disruptors of the mitochondrial membrane potential (AID 720635); further: potency means the concentration at half of the fitted maximal effect
Outline: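 HepG2 cells exposed to compound 1 hr at 37C, then Mito-MPS dye 30 min. Ratio read of aggregate (540/590 nm) versus monomer (490/535 nm) fluorescence.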

[5] = qHTS assay to test for compound auto fluorescence at 590 nm (red) in HepG2 cells (AID 720674)
Outline: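 Seeding: 2,000 HepG2 cells/well, MEM/10% FBS, overnight 37 C. Dosing: compound vs DMSO. Incubation: 1 hr, 37 C, 5% CO2. Read: fluorescence 540 ex/590 em, Rose Bengal sodium as red reference.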

[6] = qHTS assay to test for compound auto fluorescence at 590 nm (red) in HEK293 cells (AID 720679)
Outline: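 Red autofluorescence, HEK293 cells: 2,000 cells/well; attach 4-5 hr 37C; add 23 nL cpd or DMSO; incubate o/n 37C 5% CO2; read Ex540/Em590; Rose Bengal sodium reference.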

[7] = qHTS assay to test for compound auto fluorescence at 535 nm (green) in HEK293 cells (AID 720680)
[8] = qHTS assay to test for compound auto fluorescence at 460 nm (blue) in HEK293 cell free culture (AID 720681); further: potency means the concentration at half of the fitted maximal effect
Outline: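 Compounds were added to cell-free DMEM with 10% FBS and fluorescence read directly. The blue channel used 405 nm excitation and 460 nm emission, with triamterene as the reference fluorophore.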

[9] = qHTS assay to test for compound auto fluorescence at 535 nm (green) in HEK293 cell free culture (AID 720682)
Outline: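 Cell-free medium (DMEM, 10% FBS) receives compound or DMSO by pintool. Plate read directly at Ex 485/Em 535 nm. Signal converted to fluorescein equivalency.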

[10] = qHTS assay to test for compound auto fluorescence at 590 nm (red) in HEK293 cell free culture (AID 720683)
Outline: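 Cell-free wells of DMEM with 10% FBS received compound, and intrinsic fluorescence was read at excitation/emission 540/590 nm. Values expressed as equivalence to Rose Bengal sodium.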

[11] = qHTS assay to test for compound auto fluorescence at 590 nm (red) in HepG2 cell free culture (AID 720684)
Outline: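 Compound was pinned into wells holding MEM with 10% FBS and no cells, and red fluorescence was read at Ex/Em 540/590 nm. Signal is expressed as auto fluorescence equivalency relative to Rose Bengal sodium.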

[12] = qHTS assay to test for compound auto fluorescence at 535 nm (green) in HepG2 cell free culture (AID 720686)
[13] = qHTS assay to test for compound auto fluorescence at 460 nm (blue) in HepG2 cells (AID 720687); further: potency means the concentration at half of the fitted maximal effect
Outline: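 HepG2 cells in MEM with 10% FBS, attached overnight at 37 C, were exposed to compound or DMSO for 1 hr at 37 C, 5% CO2. Blue fluorescence was read at 405/460 nm, with triamterene as reference fluorophore.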

[14] = qHTS assay for small molecule disruptors of the mitochondrial membrane potential - cell viability (AID 720634; calls by dose curve;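 further: human HepG2 liver cancer cells; nearly all actives have a fitted effect of over 20% in size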)
Outline: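 Measuring cytotoxicity alongside mitochondrial potential, the screen quantified ATP by luminescence in HepG2 cells after 1 hr compound incubation and a 30 min room-temperature CellTiter-Glo step.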

[15] = qHTS assay to test for compound auto fluorescence at 535 nm (green) in HepG2 cells (AID 720675)
[16] = qHTS assay to test for compound auto fluorescence at 460 nm (blue) in HEK293 cells (AID 720678)
Outline: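 Intrinsic compound fluorescence is recorded in live HEK293 cultures after overnight incubation at 37C, 5% CO2, using excitation 405 nm and emission 460 nm. Values are referenced to triamterene.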

[17] = qHTS assay to test for compound auto fluorescence at 460 nm (blue) in HepG2 cell free culture (AID 720685); further: potency means the concentration at half of the fitted maximal effect
Outline: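 Compound (23 nL) or DMSO pinned into cell-free MEM with 10% FBS; blue fluorescence read at 405/460 nm excitation/emission, expressed as auto-fluorescence equivalency to triamterene.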

[18] = target: Glucocorticoid receptor (Homo sapiens) (UniProt P04150); experiment: qHTS assay to identify small molecule agonists of the glucocorticoid receptor (GR) signaling pathway (AID 720691; active means well fitted activation curve with a large enough effect in the signal ratio in the repeat runs, not every such curve was filed as active; the % refers to the signal ratio); conditions: GR-bla HeLa, beta-lactamase reporter ratio, 18 h; activation: at 62.4 µM (top of the series)
Chain of Glucocorticoid receptor (Homo sapiens) (P04150 whole entry, looked up): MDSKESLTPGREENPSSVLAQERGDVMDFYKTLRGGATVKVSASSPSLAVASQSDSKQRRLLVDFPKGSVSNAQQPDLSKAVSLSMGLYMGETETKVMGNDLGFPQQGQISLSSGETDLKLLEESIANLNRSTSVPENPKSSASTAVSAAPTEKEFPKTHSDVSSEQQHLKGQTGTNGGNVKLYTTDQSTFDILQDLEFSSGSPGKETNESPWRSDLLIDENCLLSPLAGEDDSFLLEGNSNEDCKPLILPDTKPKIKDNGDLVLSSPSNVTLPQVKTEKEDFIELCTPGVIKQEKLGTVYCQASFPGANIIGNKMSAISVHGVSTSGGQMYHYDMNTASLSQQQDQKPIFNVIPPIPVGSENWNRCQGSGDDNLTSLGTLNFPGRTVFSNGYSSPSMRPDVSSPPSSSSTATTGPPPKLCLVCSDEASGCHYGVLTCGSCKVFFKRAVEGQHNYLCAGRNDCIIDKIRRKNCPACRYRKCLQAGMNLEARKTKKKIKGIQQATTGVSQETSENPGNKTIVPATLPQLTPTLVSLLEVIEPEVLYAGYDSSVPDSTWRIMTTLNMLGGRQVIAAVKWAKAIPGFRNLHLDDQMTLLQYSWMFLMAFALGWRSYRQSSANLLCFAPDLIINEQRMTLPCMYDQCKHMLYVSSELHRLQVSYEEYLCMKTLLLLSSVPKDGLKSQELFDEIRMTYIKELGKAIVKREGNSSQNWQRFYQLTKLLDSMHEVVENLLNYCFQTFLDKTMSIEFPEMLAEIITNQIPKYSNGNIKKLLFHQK
Outline: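 Reporter read-out: fluorescence intensity following 2 h room-temperature LiveBLAzer B/G FRET substrate loading. Prior step: GR-bla HeLa cells held 4 h, then treated 18 h at 37 C.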

[19] = target: Glucocorticoid receptor (Homo sapiens) (UniProt P04150); experiment: qHTS assay to identify small molecule antagonists of the glucocorticoid receptor (GR) signaling pathway (AID 720692; active means well fitted inhibition curve with a large enough effect in the signal ratio in the repeat runs, not every such curve was filed as active; the % refers to the signal ratio)
Outline: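 Dexamethasone (5 nM final) stimulated a stably integrated GRE-beta-lactamase reporter in HeLa cells during 18 h co-incubation with compounds; signal was quantified as fluorescence intensity of B/G FRET substrate after 2 h.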

Measured: Potency
Tags describe the fitted curve by direction and shape or compound fluorescence and quenching.

Oc1ccc(Cl)cc1C1CCCC1
active: [4] 3.86 µM
not listed: [14] | [15] | [16] | [17] | [18] | [19]
inactive: all other assays above

COc1cccc2c1[C@@H]1CN(CCCCn3c(=O)[nH]c4c(sc5ncc(-c6ccccc6)nc54)c3=O)C[C@@H]1CO2
active: [2] 29.8 µM | [3] 26.6 µM | [4] 13.3 µM
not listed: [18] | [19]
inactive: all other assays above

CN1CCN(c2ccccc2/C=C2\SCCN(c3ccc(Cl)c(Cl)c3)C2=O)CC1
active: [2] 61.1 µM
not listed: [4] | [7] | [13] | [14] | [18] | [19]
inactive: all other assays above

C[N+](C)(C)CCOP(=O)(O)OP(=O)([O-])OC[C@H]1O[C@@H](n2ccc(N)nc2=O)[C@H](O)[C@@H]1O
inactive: all assays above

CN(C/C=C/c1ccccc1)Cc1cccc2ccccc12
inactive: all assays above

Cc1ccc2nc(-c3ccc(N)cc3)sc2c1S(=O)(=O)O
active: [1] 0.85 µM | [8] 15.8 µM | [17] 25.1 µM [fluorescent] | [13] 22.4 µM [fluorescent]
not listed: [4] | [14] | [15] | [16]
inactive: all other assays above

O=C1CCC(c2ccc(-n3ccnc3)cc2)=NN1
not listed: [7] | [19]
inactive: all other assays above

CCCn1c(=O)[nH]c(=O)c2[nH]cnc21
not listed: [4] | [10] | [15] | [16] | [17] | [18] | [19]
inactive: all other assays above

CC[C@@]1([C@@H]2O[C@@H]([C@H]3O[C@@](O)(CO)[C@H](C)C[C@@H]3C)C[C@@H]2C)CC[C@H]([C@]2(C)CC[C@]3(C[C@H](O)[C@@H](C)[C@@H]([C@@H](C)[C@@H](OC)[C@H](C)C(=O)O)O3)O2)O1 (stereo in doubt)
active: [3] 0.596 µM
not listed: [4] | [10] | [16] | [18] | [19]
inactive: all other assays above
